# PubChem BioAssay AID1489 (National Center for Advancing Translational Sciences (NCATS), 2009)
# Inconclusive results are not listed. Unmarked numbers belong to inactive results. The source made the active and inactive calls. The call rests on the fitted dose curve; in most records, active means well fitted antagonist curve with a large enough effect in the main read-out, with a control signal flat; inconclusive means small, poorly fitted or top-dose-only effect; inactive means no such curve, though single readings can be large or run the other way.
# Target: Neuropeptide S receptor (Homo sapiens) (UniProt Q6W5P4)
# Assay: Confirmation Concentration-Response Assay for Antagonists of the Neuropeptide S Receptor: Calcium Signal Transduction
# Conditions: CHO-NPSR cells, NPS-induced calcium flux, FDSS; series mostly up to 19.3 µM; activity change, negative = inhibition: at the top concentration
# Procedure, shortened: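 CHO cells stably expressing human NPSR, loaded with calcium dye; compounds added, then stimulated with NPS (60 nM in stimulation reagent). Fluorescence (Ex 480, Em 520–560 nm) recorded kinetically on FDSS; AC50 from Hill fit.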
# Neuropeptide S receptor (Homo sapiens), sequence (Q6W5P4 whole entry, looked up): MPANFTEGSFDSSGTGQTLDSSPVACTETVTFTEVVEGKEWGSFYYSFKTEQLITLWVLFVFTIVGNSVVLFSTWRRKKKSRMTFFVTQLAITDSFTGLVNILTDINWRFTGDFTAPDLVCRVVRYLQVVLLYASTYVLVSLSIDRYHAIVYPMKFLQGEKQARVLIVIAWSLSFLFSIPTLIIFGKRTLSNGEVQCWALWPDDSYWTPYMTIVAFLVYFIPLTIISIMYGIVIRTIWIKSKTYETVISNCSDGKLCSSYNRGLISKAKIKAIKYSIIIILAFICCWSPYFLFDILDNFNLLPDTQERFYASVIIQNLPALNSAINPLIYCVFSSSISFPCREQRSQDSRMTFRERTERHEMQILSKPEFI
Compound,"activity change, negative = inhibition [%]",Potency
COc1cc(/C=C2\SC(c3ccc(C)cc3)=NC2=O)cc(OC)c1O,7.8,–
Cn1c(C(=O)NCCN2CCc3ccccc3C2)cc2c(=O)[nH]c3ccccc3c21,3.7,–
CC1(C)Cc2c(c(N3CCOCC3)nc3sc4c(NCC5CCCO5)nnnc4c23)CS1 (configuration not stated),-40.4,–
Cc1ccc(Nc2cc(C)nn2-c2nc(C)cc(C)n2)cc1,24.7,–
COc1ccc(C(=O)N(Cc2ccco2)Cc2cccs2)c(O)c1,34.4,–
Cc1ccc(S(=O)(=O)Nc2cccc3ncccc23)s1,–,3.16 µM (active)
Cc1oc2c(c1C(=O)NCc1cccnc1)C(=O)c1ccccc1C2=O,16.4,–
Cc1ccc(Cn2cc(SCC(=O)Nc3nccs3)c3ccccc32)cc1,-9.34,–
c1cncc(-c2nc(-c3ccco3)cs2)c1,-10.1,–
Cc1ccc(-n2ncc3c(NCc4ccc5c(c4)OCO5)ncnc32)c(C)c1,-21.2,–
O=C(/C(=C/c1ccc(Cl)cc1)c1nc2ccccc2[nH]1)c1cccs1,–,8.91 µM (active)
Brc1ccc(CSc2ncn[nH]2)cc1,-6.38,–
Cc1cccnc1NC(=O)c1c(O)c2cccc3c2n(c1=O)CCC3,-5.87,–
CCC(C)(C)NC(=O)Cc1ccc(C)cc1,10.7,–
CC(C)Cc1nc(N2CCN(C(=O)c3ccccc3)CC2)c(C#N)c2c1CCC2,16,–
C/C(=N\Nc1ncc(Cl)cc1Cl)c1ccccn1,–,2.51 µM (active)

Compound,"activity change, negative = inhibition [%]",Potency
CC1(C)O[C@@H]2C[C@H]3[C@@H]4C[C@H](F)C5=CC(=O)CC[C@]5(C)[C@H]4[C@@H](O)C[C@]3(C)[C@]2(C(=O)CO)O1,34.2,–
Cn1c(COc2ccccc2)nnc1SCc1cc(=O)[nH]c2ccccc12,-4.37,–
C(=C\c1ccccc1)/C=N/N1CCN(c2ccccn2)CC1,-11.5,–
Oc1ccc(N=Nc2nccs2)c(O)c1,-0.946,–
NC(=S)N/N=C/c1ncc(C(F)(F)F)cc1Cl,-1.3,–
C=CCOc1c(Cl)cc(CNc2ccc(N(C)C)cc2)cc1OC,-13.4,–
CN(C)c1nc(=Nc2cccc(Cl)c2)ss1,5.52,–
CN(Cc1cc(=O)[nH]c2ccccc12)C(=O)c1ccccc1,-1.96,–
O=C(/C=C/c1ccco1)NC(=S)Nc1nc(-c2ccc3ccccc3c2)cs1,4.33,–
N#CC(C#N)=c1ccc2c(c1)NC1(CCCCC1)N=2,-13.1,–
CC1CCCc2sc3nc(N4CCN(CCO)CC4)n4ncnc4c3c21 (configuration not stated),17.5,–
O=C(O)c1cccc(Nc2ncnc3ccccc23)c1,-7.58,–
CC1CCCCN1S(=O)(=O)c1ccc(C(=O)Nc2sccc2C(N)=O)cc1 (configuration not stated),–,12.6 µM (active)
COc1ccc(C2c3c(ncn(CCN4CCOCC4)c3=N)Oc3ccc4ccccc4c32)cc1OC (configuration not stated),–,1.58 µM (active)
Cc1cc(C)n(-c2nc(NC(C)C)nc(NC(C)C)n2)n1,29,–
CC(=O)c1sc(-c2ccccc2)cc1NS(=O)(=O)c1ccccc1,19.9,–
